# Where “and” joins values, the source holds several entries; their conditions need not be identical. Identical values can stand only once. About 2,100 (0.66%) of roughly 320,000 compounds were called active. About 53% were inconclusive and are not listed. Calls follow the shape of the dose curve; as a rule, active = well fitted inhibition curve with a large enough effect in the signal ratio, with a control signal flat (not every such curve was filed as active); inconclusive = small, poorly fitted or top-dose-only effect, or effect the other way, or a change in a side signal; inactive = flat fitted curve, though single readings scatter; the % refers to the signal ratio. Many of the other results were omitted from the sample, so actives are more common in it than they were.
# Experiment: qHTS Assay for Lipid Storage Modulators in Drosophila S3 Cells;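 as to cell number change: cells counted by Cell Tracker Red CMTPX staining in the red channel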
# Settings: BODIPY lipid droplet fluorescence, 18-24 h, cells fed with added oleic acid; cell number change: measured here: cell count max response; series mostly up to 46.1 µM
# Summary of the method: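 Drosophila S3 cells got compounds at several concentrations plus oleic acid (400 uM solution). Laser-scanning cytometry with 488 nm excitation read lipid droplets at 500-530 nm and cells at 575-640 nm. Percent activity was relative to 20 uM Triacsin C.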
# Potency is read from the fitted curve at half-maximal effect.
Compound,Potency,cell number change
CCc1cccc(OCC(=O)Nc2cc(S(=O)(=O)N3CCOCC3)ccc2N2CCCC2)c1,13 µM (active),-12.1%
CCN(CC)S(=O)(=O)c1ccc(S(=O)(=O)N(CC(=O)Nc2ccccc2)Cc2ccco2)cc1,inactive,-12.6%
CCOCCCNCC(=O)NC1(C)C2CCC(C2)C1(C)C (stereo not drawn),1.3 µM (active),-12.8%
O=C1CC(c2ccco2)CC(O)=C1C=Nc1cc(Cl)ccc1Cl (stereo not drawn),inactive,10.5%
COc1cccc(CN2CCN(C3CCN(c4ccccc4C)CC3)CC2CCO)c1 (stereo not drawn),inactive,-24%
O=C1CN(C(=O)/C=C/c2cc(Br)ccc2F)CCN1,inactive,13.8%
COCCC(=O)N1CCC(Oc2ccc(C(=O)NCCc3cnn(C)c3)cc2)CC1,inactive,8.02%
CC(=O)N=c1c(C#N)cc2c(=O)n3cccc(C)c3nc2n1CCCOC(C)C,inactive,13.1%
CCOC(=O)C1=C(COC(=O)Cc2ccc(Cl)cc2)NC(=O)NC1C (stereo not drawn),inactive,5.22%
CC1CCCC(C)N1C(=O)CSc1nnc(NC(=O)c2cccs2)s1 (stereo not drawn),inactive,3.67%
O=C(NP(=O)(N1CCCC1)N1CCCC1)C1=C(N2CCOCC2)/C(=C/c2cccc([N+](=O)[O-])c2)CC1,inactive,
CCCn1c(=O)c2sccc2n2c(CCCC(=O)NCC3CCCO3)nnc12 (stereo not drawn),20.6 µM (active),-21.7%
CCN(C(=O)CSc1nnc(-c2ccccc2)n1C)C1CCS(=O)(=O)C1 (stereo not drawn),inactive,
O=C1CCC(C(=O)NCc2ccccc2)N1 (stereo not drawn),inactive,7.41%
O=C(COC(=O)c1cccc(S(=O)(=O)N2CCOCC2)c1)Nc1ccc(Cl)cn1,inactive,-3.5%
Cc1nc2ccccc2n1Cc1ccccc1,inactive,-17%
COc1cc(OC)c(C(=O)OCC(=O)NCCC2=CCCCC2)cc1OC,inactive,-12.4%
O=C1/C(=C\c2cccnc2)CCc2ccccc21,inactive,-16.3%
CCCCCN=CC1=C(O)CC(c2ccccc2)CC1=O (stereo not drawn),inactive,-15.5%
CC1=NN(C(N)=S)C(=O)C1N=Nc1ccc(S(N)(=O)=O)cc1 (stereo not drawn),inactive,3.52%
CC(C)c1ccc(NC(=O)N2CCOCC2)cc1,inactive,-1.06%
S=C(Nc1ccc(Cl)cc1)NN1CCOCC1,inactive,-1.28%
Oc1c(N=Nc2ccc(F)cc2)ccc2ccccc12,4.11 µM (active),-26.4%
CCCn1c(N)c(C(=O)CSc2nnc(C3CC3)n2Cc2ccccc2)c(=O)[nH]c1=O,inactive,7.78%

Compound,Potency,cell number change
CC(C)CCNC(=O)CN(Cc1ccc2c(c1)OCO2)C(=O)CCC(=O)Nc1ccccn1,inactive,2.93%
Cc1[nH]c(C)c(S(=O)(=O)NCCc2ccccc2)c1C(=O)N1CCCCC1,11.6 µM (active),-13.9%
CC1=NN(C(=O)Cc2ccc([N+](=O)[O-])cc2)C(O)(C(F)(F)C(F)(F)F)C1 (stereo not drawn),inactive,24%
COc1ccc(-n2nc(C(=O)NCC(=O)N(C)Cc3ccccc3)c3ccccc3c2=O)c(OC)c1,inactive,9.58%
Cc1ccccc1CNS(=O)(=O)c1c(C)[nH]c(C)c1C(=O)N1CCCCC1,inactive,-3.58%
O=S(=O)(Nc1cccc(-n2cnnn2)c1)c1ccccc1C(F)(F)F,inactive,-11%
CCOc1ncccc1C(=O)Nc1cccc(S(=O)(=O)N2CCCCC2)c1,inactive,-15%
COc1ccc(N2CCN(C(=O)c3ccc4c(=O)n(CCc5ccc(OC)c(OC)c5)c(=O)[nH]c4c3)CC2)cc1,inactive,-0.645%
O=C1OCC(CO)(CO)N=C1NNc1ccccc1Cl,inactive,
COC(=O)c1cc(C)sc1NC(=O)CC1Nc2ccccc2NC1=O (stereo not drawn),16.4 µM (active),-20.6%
CCOC(=O)/C(C#N)=C(/C)c1ccc(OC)cc1,inactive,
COc1ccccc1CNC(=O)C(c1ccccc1)c1ccccc1,inactive,13.6%
CNc1nc(N)c([N+](=O)[O-])c(Nc2ccccc2OC)n1,inactive,11.2%
O=C(CN1CC(c2ccccc2)CC1=O)OCc1cccc(Br)c1 (stereo not drawn),inactive,15.3%
Cc1nc2ccc(NS(=O)(=O)c3ccc(F)cc3)cc2s1,inactive,20%
Cc1ccc(-c2nn(C)c(=O)c3ccccc23)cc1CNC(=O)/C=C/c1ccccc1,inactive,-24.2%
Cc1ccc(/C=C/S(=O)(=O)NCC(=O)OCC(=O)N2CC(=O)Nc3ccccc32)cc1,inactive,5.37%
COC(=O)c1ccc(COC(=O)c2cnccn2)cc1,inactive,9.29%
Cc1c(NC(=O)c2n[nH]c(=O)c3ccccc23)c(=O)n(-c2ccccc2)n1C,inactive,5.44%
O=C(Nc1nncs1)c1ccc2c(c1)OCO2,4.61 µM (active),11.7%
CCOC(=O)N/N=C/c1ccc(OC)c(O)c1,inactive,4.89%
CN(Cc1ccc2c(c1)OCO2)C(=O)c1cc(-c2ccccc2)c(N2CCOCC2)s1,inactive,-5.64%
CCC(C(=O)Nc1ccc2c(c1)OCCO2)n1c(=O)[nH]c2ccccc2c1=O (stereo not drawn),inactive,-11.6%
CC(C)(Cc1nc2ccccc2[nH]1)C(=O)O,23.1 µM (active),-19.5%

Compound,Potency,cell number change
Cc1ccc(NS(=O)(=O)c2cc(C(=O)N3CCN(C)CC3)ccc2C)cc1C,inactive,
O=C(CSC1=NCCS1)N1CCN(c2ccccc2)CC1,inactive,-11.5%
O=S(=O)(NCC(c1ccco1)N1CCN(c2ccccc2)CC1)c1ccc(F)cc1 (stereo not drawn),inactive,9.35%
CCCCN(C(=O)C1CC(=O)N(Cc2ccc(C)cc2)C1)c1c(N)n(CCCC)c(=O)[nH]c1=O (stereo not drawn),inactive,2.26%
CC(C)(C)NC(=O)COC(=O)c1ccc2c(c1)C(=O)N(Cc1ccco1)C2=O,inactive,-13.3%
COc1ccc(CCNC(=O)Cn2cnc3c(nnn3Cc3ccc(C)cc3)c2=O)cc1OC,inactive,-15.1%
O=C(CSc1ncccn1)Nn1cnnc1,7.31 µM (active),-0.567%
COc1cccc(N(C(=O)CS(=O)CC(=O)Nc2ccc(F)cc2)C(C(=O)NC2CCCCC2)c2cccs2)c1 (stereo not drawn),inactive,-4.8%
O=C(/C=C/c1cccnc1)c1ccc([N+](=O)[O-])cc1,inactive,10.1%
COc1ccc(NC2CCCN(C(=O)CSc3ccncc3)C2)cc1 (stereo not drawn),0.231 µM (active),-29%
Cc1cc(C)nc(SCc2ccc([N+](=O)[O-])cc2)n1,inactive,-8.5%
O=C(NC1CCCC1)C(c1ccc(Cl)cc1)N(C(=O)c1csnn1)C1CC1 (stereo not drawn),inactive,12.1%
CCc1ccc(NC(=O)CSc2nc3ccccc3nc2N2CCCCC2)cc1,13 µM (active),25.4%
COc1nc(NCCN2CCOCC2)nc(Nc2ccccc2)n1,inactive,-13.7%
Oc1ccc(Br)cc1/C=N/N1CCN(Cc2cccc3ccccc23)CC1,inactive,17%
Cc1onc(-c2c(F)cccc2Cl)c1C(=O)ONC(=O)c1ccccc1,inactive,10.6%
COC(CNC(=O)CN1CCN(Cc2ccc(F)cc2Cl)C1=O)OC,inactive,-2.41%
O=C(C1CCC1)N1CCc2cc(S(=O)(=O)N3CCN(c4ccccn4)CC3)ccc21,inactive,-12.3%
O=C(Nc1ccc(Cl)cc1)Nn1cnnc1,inactive,8.74%
COc1ccc(CCNC(=O)CN2C(=O)c3ccccc3S2(=O)=O)cc1OC,23.1 µM (active),-27.6%
COC(=O)C1=C(C)N(Cc2ccccc2)C(=NCc2cccc(Cl)c2)N[C@H]1c1ccccc1,inactive,-18.9% and 6.44%
CCOC(=O)C(N)CSC1CC(=O)N(c2ccc(C(=O)OC)cc2)C1=O (stereo not drawn),inactive,8.08%
OCC(O)C(O)C(O)C(O)C1NCCS1 (stereo not drawn),inactive,16.2%
CCOC(=O)N1CCN(C2=C(NS(=O)(=O)c3ccc(C)cc3)C(=O)c3ccccc3C2=O)CC1,inactive,-13.9%

Compound,Potency,cell number change
Cc1cc(C)nc(NS(=O)(=O)c2ccc(NC(=O)Nc3ccccc3F)cc2)n1,inactive,-10.1%
Cc1sc2nc(-c3cccs3)oc(=O)c2c1C,inactive,5.53%
Cc1oc(/C=N/NC(=O)CN(c2ccccc2Br)S(C)(=O)=O)cc1Br,inactive,0.768%
CCOC(=O)C1CCN(C(=O)c2ccc(N3CCCC3=O)cc2)CC1,inactive,2.94%
CCN(CC)CC(=O)Nc1ccc(-c2nc3cc(NC(=O)CN(CC)CC)ccc3o2)cc1,inactive,0.429%
COc1ccc2oc(CS(=O)c3ccccc3)c(C(=O)O)c2c1 (stereo not drawn),inactive,13.2%
Cc1c(C(=O)n2cnc3ccccc32)cccc1[N+](=O)[O-],inactive,23.4%
N#Cc1ncc(Cc2ccccc2)nc1C#N,7.31 µM (active),-22.9%
COc1ccc(S(=O)(=O)N2CCN(c3ccccn3)CC2)c(OC)c1,inactive,-13%
CCN(CC)C(=O)c1oc2ccc(S(=O)(=O)N3CC(C)CC(C)C3)cc2c1C (stereo not drawn),0.58 µM (active),13.1%
COC(=O)C1=C(C)C(c2cccs2)NC(=O)N1C (stereo not drawn),inactive,10.6%
COc1ccc([N+](=O)[O-])cc1NC(=S)NC(C)=O,inactive,0.615%
COc1ccccc1NC(=O)N1CCCC(CNC(=O)c2ccccc2Cl)C1 (stereo not drawn),inactive,21.5%
CCOC(=O)NCc1ccc2[nH]c(C)cc2c1,inactive,16.1%
CCn1c(=S)sc2c(=O)n(CC(=O)Nc3ccccc3)c(C)nc21,inactive,22.9%
CCOc1ccc(Cc2c(Cl)nc(N)nc2Cl)cc1,inactive,
Cc1ccc(NC(=S)N/C(=N/S(=O)(=O)c2ccccc2)c2ccccc2)cc1,inactive,
COc1cccc(NC(=O)C2CCC(CNC(=O)[C@@H]3Cc4ccccc4CN3)CC2)c1 (stereo partly drawn),inactive,0.236%
CC(=O)c1ccc(OC(C)C)c(CC(C(N)=O)C(N)=O)c1,25.9 µM (active),
COc1ccc(CC(=O)Nc2ccc(C(=O)Nc3ccccc3C(=O)O)cc2)cc1OC,inactive,17.1%
O=C1Nc2ccc(Cl)cc2C12OCCCO2,inactive,13.2%

# From PubChem BioAssay AID2685 (National Center for Advancing Translational Sciences (NCATS), 2010)
